Measurements as given in PubChem BioAssay (NCI).
The panel holds about 83,000 compounds, 20% with a hit somewhere; the sample as a whole holds those more often.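 Each cell line was grown in a 96-well plate and treated with one concentration of compound for 48 hours. Values below 10 were considered active.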 A number with no mark means an inactive call. Activity calls are given as the source filed them.

Experiments:
Test in all cases: NCI-60 one-dose screen, 48 h (100 = growth as untreated, 0 = no growth, -100 = all killed)
Conditions in all cases: 10 µM unless noted
SR leukemia = system: SR leukemia
RPMI-8226 leukemia = system: RPMI-8226 leukemia
OVCAR-8 ovarian = system: OVCAR-8 ovarian
OVCAR-5 ovarian = system: OVCAR-5 ovarian
OVCAR-4 ovarian = system: OVCAR-4 ovarian
SK-OV-3 ovarian = system: SK-OV-3 ovarian
IGROV1 ovarian = system: IGROV1 ovarian
OVCAR-3 ovarian = system: OVCAR-3 ovarian
HS 578T breast = system: HS 578T breast
NCI/ADR-RES ovarian = system: NCI/ADR-RES ovarian

Row | Structure (SMILES) | growth (SR leukemia) | growth (RPMI-8226 leukemia) | growth (OVCAR-8 ovarian) | growth (OVCAR-5 ovarian) | growth (OVCAR-4 ovarian) | growth (SK-OV-3 ovarian) | growth (IGROV1 ovarian) | growth (OVCAR-3 ovarian) | growth (HS 578T breast) | growth (NCI/ADR-RES ovarian)
1 | C=C1C(=O)O[C@H]2[C@H]1CC/C(COC(=O)NCc1cc[nH]c1)=C\CC[C@@]1(C)O[C@@H]21 | 4.94% (active) | 30.2% | 70.8% | 50.5% | 57.1% | 75.7% | 15.5% | 16.6% | 63% | 90.6%
2 | O=C(N/N=C/c1ccc(F)cc1)c1ccc(C(F)(F)F)nc1Nc1cccc(C(F)(F)F)c1 | -30.5% (active) | -49.8% (active) | 9.33% (active) | -7.78% (active) | -6.96% (active) | -7.48% (active) | -19.6% (active) | -7.4% (active) | -5.72% (active) | -22.9% (active)
3 | COc1ccc(-c2csc(NC(=O)CSc3nc(-c4ccccc4)cc(=O)[nH]3)n2)cc1 | 61.1% | 41.8% | 70.8% | 94.3% | 54.2% | 91% | 71.6% | 72% | 84.6% | 51.3%
4 | COc1ccc(-c2cn(-c3cc(OC)c(OC)c(OC)c3)c(=O)n2C(C)=O)cc1 | 22.2% | 95.9% | 94.5% | 84.5% | 84.9% | 104% | 77.7% | 109% | 93.4% | 98.5%
5 | CCNc1nc(-c2ccc(Cl)c(OC)c2)c(-c2ccnc(NCCCNS(=O)(=O)c3ccc(Cl)cc3)n2)s1 | 43.4% | 45.9% | 51% | 87.6% | 83% | 42.1% | 56.1% | 81.2% | 64.3% | 77.6%
6 | CC(C)NC1CCC(Nc2ccnc3cc(Cl)ccc23)CC1 (stereo not given) | 84% | 76% | 91.7% | 104% | 79.5% | 93% | 109% | 109% | 96.6% | 108%
7 | COC(=O)CNC(=O)[C@H](Cc1ccccc1)NCc1ccncc1 | 97% | 91% | 98.3% | 105% | 107% | 80.7% | 104% | 113% | 106% | 103%
8 | CCN1C(=O)N(CC)C2C1NN=c1s/c(=C\c3ccc(Cl)cc3Cl)c(=O)n12 (stereo not given) | 12.3% | 16.5% | 10.8% | 28.2% | 46.1% | 29.2% | 13.4% | -43.3% (active) | 15.8% | 5.65% (active)
9 | COC(=O)c1c2c(c(C)[n+]([O-])c1C)C(=O)C(NCc1ccc(Cl)cc1)=CC2=O | 48.6% | 69.8% | 33.1% | 97.3% | 36.6% | 95.8% | 61.2% | -7.64% (active) | 92.2% | 54.8%
10 | C=C(C)[C@@H]1CC[C@]2(C(=O)O)CC[C@]3(C)[C@H](CC[C@@H]4[C@@]5(C)C[C@@H](Cc6cn(CCO[C@@H]7O[C@H](COC(C)=O)[C@H](OC(C)=O)[C@H](OC(C)=O)[C@H]7OC(C)=O)nn6)[C@H](O)C(C)(C)[C@@H]5CC[C@]43C)[C@@H]12 | 48.2% | 38.3% | 77.8% | 97.3% | 72.8% | 80.8% | 59.3% | 67% | 51.9% | 91.8%
11 | CC(C)OC(=O)c1ccc2[nH]c(O)c(C(=Nc3ccc(N(C)C(=O)CN4CCN(C)CC4)cc3)c3ccccc3)c2c1 | -20.3% (active) | -28.9% (active) | -37.4% (active) | -36.2% (active) | -72.3% (active) | -81.6% (active) | -39.2% (active) | -75.7% (active) | -7.07% (active) | 38.4%
12 | Cc1ccc(-n2c(=S)[nH]c3sc4c(c3c2=O)CCC(=O)C4)cc1 | 28.5% | 22.7% | 50.2% | 87.4% | 69.3% | 91.6% | 48.9% | 4.02% (active) | 34.3% | 27.1%
13 | C=C1C(=O)O[C@H]2[C@H]1CC/C(COC(=O)CCSCCC(=O)OC/C1=C/CC[C@@]3(C)O[C@H]3[C@H]3OC(=O)C(=C)[C@@H]3CC1)=C\CC[C@@]1(C)O[C@@H]21 | -15.8% (active) | -27% (active) | 9.02% (active) | -6.34% (active) | 41.7% | 93.6% | -17.3% (active) | -68.8% (active) | 19.4% | 53.4%
14 | N#Cc1cccc(-c2c(-c3ccc4ccccc4c3)oc3ccccc3c2=O)c1 | 9.67% (active) | 46.2% | 62.4% | 53.3% | 68.1% | 51% | 36.5% | 40.2% | 69% | 27.2%
15 | O=S(=O)(Nc1cc(Br)c(O)c2ccccc12)c1ccc(F)cc1 | 11.6% | 27.2% | 3.09% (active) | 113% | -97.5% (active) | 99.7% | 81.4% | -0.424% (active) | 98.3% | 4.65% (active)
16 | Cc1cc(Cl)ccc1NC(=O)c1cc2ccccc2cc1O | 3.8% (active) | 6.82% (active) | 7.81% (active) | 30.5% | 22% | 36.7% | 17.9% | -3.47% (active) | -7.72% (active) | 4.6% (active)
17 | CNC(=O)c1cc(Oc2ccc3c(c2)sc2nc(-c4cc(OC)c(OC)c(OC)c4)cn23)ccn1 | 35.5% | 21% | 49.1% | 104% | 46.2% | 77.7% | 72.7% | 71.9% | 70.2% | 63.5%
18 | CCc1nc2c(=O)[nH]cnc2o1 | 92.8% | 109% | 111% | 107% | 96.2% | 110% | 111% | 111% | 102% | 101%
19 | C#CCOc1ccc2ncnc(Nc3ccc(NC(=O)CCl)cc3)c2c1 | -7.69% (active) | -16.7% (active) | 2.5% (active) | 30.5% | -17.5% (active) | 22.4% | -55.3% (active) | -38.6% (active) | 27.6% | 7.93% (active)
20 | Oc1c(Cl)cc(Cl)c2ccc(Cn3cc(-c4cc(F)cc(F)c4)nn3)nc12 | -22.2% (active) | 5.12% (active) | 69.6% | 91% | 56% | 108% | 85.8% | 2.47% (active) | 88.5% | 108%
21 | O=C(Nc1nc2ccc(F)cc2s1)c1cccnc1Nc1ccc(Cl)cc1 | 29.5% | 25% | 47.3% | 90.9% | -13.1% (active) | 58% | 39.9% | 13.6% | 39.6% | 10.5%
22 | COC(C(=O)[C@@H](O)[C@@H](C)O)[C@@H]1Cc2cc3cc(O[C@H]4C[C@@H](O[C@H]5C[C@@H](O)[C@H](O)C(C)O5)[C@H](O)C(C)O4)c(C)c(O)c3c(O)c2C(=O)[C@H]1O[C@H]1C[C@@H](O[C@H]2C[C@@H](O[C@H]3C[C@@H](O)[C@H](OC)C(C)O3)[C@@H](O)C(C)O2)[C@H](O)C(C)O1 (stereo not given in full) | 3.51% (active) | 0.837% (active) | 7.56% (active) | 14.8% | 11.8% | 19.1% | 16.9% | 5.62% (active) | 20.3% | 59.5%
23 | COc1ccc2[nH]cc(-c3nc(-c4cn(C)c5c(Cl)nccc45)cs3)c2c1 | 13.9% | 44.7% | 22.9% | 97.4% | 68.8% | 60.1% | 71.3% | 77.6% | 54.3% | 11.1%
24 | O=C(NCc1ccccc1)Nc1ccccc1CNc1nc(Nc2ccc(OCCN3CCCC3)cc2)ncc1Cl | 7.02% (active) | 76.1% | 89.9% | 112% | 81.2% | 99.3% | 100% | 104% | 98% | 92.2%
25 | CN1C(=O)/C(=C/c2ccc(C(=O)Nc3ncc(Cc4ccc(Cl)cc4)s3)cc2)SC1=S | 43.2% | 61.3% | 60.4% | 58.1% | 54.9% | 58% | 44.4% | 27.2% | 42% | 37.5%
26 | CS(=O)(=O)Nc1cc(-c2ccc3ncnc(Nc4c(Cl)ccc5c4OCO5)c3c2)cnc1Cl | -8.28% (active) | -19.7% (active) | 8.87% (active) | -28.6% (active) | 8.29% (active) | -10.2% (active) | -53.5% (active) | -64.5% (active) | -16.2% (active) | 3.66% (active)
